Measurements as given in the supplement of paper PMC8728848.
Many of the other results were omitted from the sample, so the strongest signals are more common in it than they were.

Legend:
Test in all cases: glycan array binding signal (z-score within array); higher = stronger binding
Conditions in all cases: glycan notation: IUPAC condensed, linker removed; mutation: E41G
Fuc(a1-2)Gal(b1-3)GalNAc = molecular target: Fuc(a1-2)Gal(b1-3)GalNAc
Outline: (§1)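 The binding signal is a Z-score computed within each array. Data were drawn from 3228 arrays in the Consortium for Functional Glycomics database, restricted to those with a known protein sequence. Scores were averaged over arrays of the same protein sequence at different concentrations or buffers, and over linkers, and negative values can be taken as non-binding.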

[1] = molecular target: Fuc(a1-2)Gal(b1-3)GlcNAc(b1-3)GalNAc
Outline: as §1

[2] = molecular target: Fuc(a1-2)Gal(b1-3)GlcNAc(b1-3)[Fuc(a1-2)Gal(b1-3)GlcNAc(b1-6)]GalNAc
Outline: as §1

[3] = molecular target: Fuc(a1-2)Gal(b1-3)GlcNAc6S
Outline: as §1

[4] = molecular target: Fuc(a1-2)Gal(b1-3)[Fuc(a1-4)]GlcNAc
Outline: as §1

[5] = molecular target: Fuc(a1-2)Gal(b1-4)GlcNAc6S
Outline: as §1

[6] = molecular target: Fuc(a1-2)Gal(b1-4)[Fuc(a1-3)]GlcNAc(b1-2)[Fuc(a1-2)Gal(b1-4)[Fuc(a1-3)]GlcNAc(b1-4)]Man(a1-3)[Fuc(a1-2)Gal(b1-4)[Fuc(a1-3)]GlcNAc(b1-2)Man(a1-6)]Man(b1-4)GlcNAc(b1-4)GlcNAc
Outline: as §1

[7] = molecular target: Fuc(a1-2)Gal6S(b1-4)Glc6S
Outline: as §1

[8] = molecular target: Fuc(a1-2)[Gal(a1-3)]Gal(b1-4)Glc
Outline: as §1

[9] = molecular target: Fuc(a1-2)[Gal(a1-3)]Gal(b1-4)GlcNAc(b1-2)Man(a1-3)[Fuc(a1-2)[Gal(a1-3)]Gal(b1-4)GlcNAc(b1-2)Man(a1-6)]Man(b1-4)GlcNAc(b1-4)GlcNAc
Outline: as §1

[10] = molecular target: Fuc(a1-2)[Gal(a1-3)]Gal(b1-4)GlcNAc(b1-3)GalNAc
Outline: as §1

[11] = molecular target: Fuc(a1-2)[GalNAc(a1-3)]Gal(b1-3)GlcNAc(b1-2)Man(a1-3)[Fuc(a1-2)[GalNAc(a1-3)]Gal(b1-3)GlcNAc(b1-2)Man(a1-6)]Man(b1-4)GlcNAc(b1-4)[Fuc(a1-6)]GlcNAc
Outline: as §1

[12] = molecular target: Fuc(a1-2)[GalNAc(a1-3)]Gal(b1-4)GlcNAc(b1-3)Gal(b1-4)GlcNAc(b1-3)Gal(b1-4)GlcNAc
Outline: as §1

Gal(a1-3)Gal(b1-3)GlcNAc = molecular target: Gal(a1-3)Gal(b1-3)GlcNAc
Outline: as §1

[13] = molecular target: Gal(a1-3)Gal(b1-3)[Fuc(a1-4)]GlcNAc(b1-2)Man(a1-3)[Gal(a1-3)Gal(b1-3)[Fuc(a1-4)]GlcNAc(b1-2)Man(a1-6)]Man(b1-4)GlcNAc(b1-4)GlcNAc
Outline: as §1

Gal(b1-2)Gal = molecular target: Gal(b1-2)Gal
Outline: as §1

[14] = molecular target: Gal(b1-3)GalNAc(a1-3)[Fuc(a1-2)]Gal(b1-4)Glc
Outline: as §1

[15] = molecular target: Gal(b1-3)GlcNAc(b1-2)Man(a1-3)[Gal(b1-3)GlcNAc(b1-2)Man(a1-6)]Man(b1-4)GlcNAc(b1-4)GlcNAc
Outline: as §1

[16] = molecular target: Gal(b1-3)GlcNAc(b1-2)Man(a1-3)[Gal(b1-3)GlcNAc(b1-2)Man(a1-6)]Man(b1-4)GlcNAc(b1-4)[Fuc(a1-6)]GlcNAc
Outline: as §1

[17] = molecular target: Gal(b1-3)GlcNAc(b1-3)Gal(b1-3)GlcNAc
Outline: as §1

[18] = molecular target: Gal(b1-3)GlcNAc(b1-3)Gal(b1-4)GlcNAc(b1-2)[Gal(b1-3)GlcNAc(b1-3)Gal(b1-4)GlcNAc(b1-6)]Man(a1-6)[Gal(b1-3)GlcNAc(b1-3)Gal(b1-4)GlcNAc(b1-2)Man(a1-3)]Man(b1-4)GlcNAc(b1-4)[Fuc(a1-6)]GlcNAc
Outline: as §1

[19] = molecular target: Gal(b1-3)[Fuc(a1-4)]GlcNAc(b1-3)Gal(b1-4)[Fuc(a1-3)]GlcNAc
Outline: as §1

[20] = molecular target: Gal(b1-3)[Neu5Ac(b2-6)]GalNAc
Outline: as §1

[21] = molecular target: Gal(b1-4)GlcNAc(b1-2)Man(a1-3)[Gal(b1-4)GlcNAc(b1-2)Man(a1-6)]Man(b1-4)GlcNAc(b1-4)[Fuc(a1-6)]GlcNAc
Outline: as §1

[22] = molecular target: Gal(b1-4)GlcNAc(b1-2)[Gal(b1-4)GlcNAc(b1-4)]Man(a1-3)[Gal(b1-4)GlcNAc(b1-2)Man(a1-6)]Man(b1-4)GlcNAc(b1-4)GlcNAc
Outline: as §1

[23] = molecular target: Gal(b1-4)GlcNAc(b1-3)Gal(b1-4)GlcNAc(b1-3)Gal(b1-4)GlcNAc(b1-3)Gal(b1-4)GlcNAc(b1-2)[Gal(b1-4)GlcNAc(b1-3)Gal(b1-4)GlcNAc(b1-3)Gal(b1-4)GlcNAc(b1-3)Gal(b1-4)GlcNAc(b1-6)]Man(a1-6)[Gal(b1-4)GlcNAc(b1-3)Gal(b1-4)GlcNAc(b1-3)Gal(b1-4)GlcNAc(b1-3)Gal(b1-4)GlcNAc(b1-2)Man(a1-3)]Man(b1-4)GlcNAc(b1-4)[Fuc(a1-6)]GlcNAc
Outline: as §1

[24] = molecular target: Gal(b1-4)GlcNAc(b1-3)Gal(b1-4)[Fuc(a1-3)]GlcNAc(b1-3)Gal(b1-4)[Fuc(a1-3)]GlcNAc
Outline: as §1

Gal4S6S(b1-4)GlcNAc = molecular target: Gal4S6S(b1-4)GlcNAc
Outline: as §1

Gal6S(b1-4)Glc = molecular target: Gal6S(b1-4)Glc
Outline: as §1

[25] = molecular target: GalNAc(b1-3)Gal(a1-4)Gal(b1-4)GlcNAc
Outline: as §1

B1: CVN-E41G (protein)
chain: MHHHHHHENLYFQSGNFSQACYNSAIQGSVLTSTCIRTNGGYNTSSIDLNSVIGNVDGSLKWQGSNFIETCRNTQLAGSSELAAECKTRAQQFVSTKINLDDHIAAIDGTLKYE
- glycan array binding signal (z-score) (Fuc(a1-2)Gal(b1-3)GalNAc): -0.178
- glycan array binding signal (z-score) [1]: -0.168
- glycan array binding signal (z-score) [2]: -0.093
- glycan array binding signal (z-score) [3]: -0.182
- glycan array binding signal (z-score) [4]: -0.157
- glycan array binding signal (z-score) [5]: -0.144
- glycan array binding signal (z-score) [6]: 0.014
- glycan array binding signal (z-score) [7]: -0.023
- glycan array binding signal (z-score) [8]: -0.166
- glycan array binding signal (z-score) [9]: -0.122
- glycan array binding signal (z-score) [10]: -0.189
- glycan array binding signal (z-score) [11]: 0.532
- glycan array binding signal (z-score) [12]: -0.163
- glycan array binding signal (z-score) (Gal(a1-3)Gal(b1-3)GlcNAc): -0.138
- glycan array binding signal (z-score) [13]: 1
- glycan array binding signal (z-score) (Gal(b1-2)Gal): -0.147
- glycan array binding signal (z-score) [14]: -0.175
- glycan array binding signal (z-score) [15]: 0.069
- glycan array binding signal (z-score) [16]: -0.141
- glycan array binding signal (z-score) [17]: -0.13
- glycan array binding signal (z-score) [18]: 1.02
- glycan array binding signal (z-score) [19]: -0.151
- glycan array binding signal (z-score) [20]: -0.158
- glycan array binding signal (z-score) [21]: -0.15
- glycan array binding signal (z-score) [22]: -0.165
- glycan array binding signal (z-score) [23]: -0.125
- glycan array binding signal (z-score) [24]: -0.099
- glycan array binding signal (z-score) (Gal4S6S(b1-4)GlcNAc): -0.19
- glycan array binding signal (z-score) (Gal6S(b1-4)Glc): -0.138
- glycan array binding signal (z-score) [25]: -0.154
